39 compounds from PubChem BioAssay (NCATS) can be followed below.

Structures are written as SMILES. Values without a mark were called inactive. For part of these data: Results with a measured potency or affinity are listed apart. Activity calls are given as the source filed them. No rule for the calls is given here.
For efficacy in this document: 0% is about no effect.

For the first assay the following is noted: Ebola virus entry assay, green fluorescence channel.
With `N[C@H](C(=O)O)[C@@H](O)c1ccc(O)c(O)c1`, the efficacy is 53.3%.

In the case of `CCOC(C(=O)OCCN(C)C)(c1ccccc1)c1ccccc1`, the efficacy is 59.7%.

`COC[C@@H](c1ccc(C(F)(F)F)cc1)N1CCN(C2(C)CCN(C(=O)c3c(C)ncnc3C)CC2)C[C@H]1C`: the efficacy is 69.2%.

Take `COc1cc2c(cc1OC)C(C(C(=O)N(CCc1ccc(OC)c(OC)c1OC)CCc1ccc(OC)c(OC)c1OC)c1ccccc1)=NCC2` (stereo not drawn): the efficacy is 62.1%.

As to `CCCCCOc1ccccc1/C(=C\SC)n1ccnc1`, the efficacy was 106%.

Regarding `COc1ccc2c(c1)c(CC(=O)O)c(C)n2C(=O)c1ccc(Cl)cc1`, the efficacy was 67.4%.

Consider `COc1ccc(-c2nc3ccc(C4=NNC(=O)CC4C)cc3[nH]2)cc1` (stereo not drawn), for which the efficacy is 23.5%.

As to `COc1cc(NS(=O)(=O)c2ccc(N)cc2)nc(OC)n1`, the efficacy is 31.6%.

In the case of `CCCCC(=O)O[C@]1(C(=O)CO)CC[C@H]2[C@@H]3CCC4=CC(=O)CC[C@]4(C)[C@H]3[C@@H](O)C[C@@]21C`, the efficacy was 66.7%.

Take `CN(C)[C@@H]1C(=O)C(C(=O)NCN2CCCC2)=C(O)[C@@]2(O)C(=O)C3=C(O)c4c(O)cccc4[C@@](C)(O)C3C[C@@H]12` (stereo partly drawn): the efficacy was 145%.

As for `Nc1c2c(nc3ccccc13)CCCC2O` (stereo not drawn), the efficacy was 42.6%.

As to `Nc1ccc2c(c1)CN1C(=O)c3ccccc3C1=N2`, the efficacy is 64.3%.

For the compound `OCCN1CCN(CCCN2c3ccccc3C=Cc3ccccc32)CC1`, the efficacy is 49.7%.

On to `Cc1ccc2c(Br)cc(Br)c(O)c2n1`, for which the efficacy was 99.5%.

For the compound `CCCCCCCCCCCCCCCC[N+](C)(C)Cc1ccccc1`, the efficacy is -178%.

Regarding `CC/C(=C(/CC)c1ccc(O)cc1)c1ccc(O)cc1`, the efficacy is 26.9%.

Take `C=CC[C@]1(O)CC[C@H]2[C@@H]3CCC4=CC(=O)CCC4=C3C=C[C@@]21C`: the efficacy is 89.4%.

Regarding `CCOC(=O)OCC/C(SC(=O)OCC)=C(\C)N(C=O)Cc1cnc(C)nc1N`, the efficacy was 26.7%.

As for `CCCC(=O)OC[C@@H](OC(=O)CCC)[C@@H](OC(=O)CCC)[C@H](Cn1c2nc(=O)[nH]c(=O)c-2nc2cc(C)c(C)cc21)OC(=O)CCC`, the efficacy is 140%.

Regarding `CCN(CC)C(=O)Nc1ccc(OCC(O)CNC(C)(C)C)c(C(C)=O)c1` (stereo not drawn), the efficacy was -36%.

For `CN(C)CCn1nnnc1SCC1=C(C(=O)O)N2C(=O)[C@@H](NC(=O)Cc3csc(N)n3)[C@H]2SC1`, the efficacy was 40.8%.

`CCOC(=O)OC(C)OC(=O)[C@@H]1N2C(=O)[C@@H](NC(=O)[C@H](N)c3ccccc3)[C@H]2SC1(C)C` (stereo partly drawn): the efficacy is 47.6%.

Take `CN1C2CCC(C)(C)C1CC(OC(=O)C(O)(c1cccs1)c1cccs1)C2` (stereo not drawn): the efficacy was 75.5%.

Take `COC(=O)c1nc(Cl)c(Cl)nc1N`: the efficacy was 66.4%.

Regarding `C[C@@H]1CCN(C(=O)[C@H](CCCN=C(N)N)NS(=O)(=O)c2cccc3c2NC[C@H](C)C3)[C@@H](C(=O)O)C1`, the efficacy is -39.7%.

In the case of `C=CCNc1nc(NCC=C)nc(N2CCN(C(c3ccc(F)cc3)c3ccc(F)cc3)CC2)n1`, the efficacy is 31%.

Regarding `c1cnc(N2CCN(Cc3ccc4c(c3)OCO4)CC2)nc1`, the efficacy is 47.2%.

Consider `O=C1OC2(c3ccc(O)cc3Oc3cc(O)ccc32)c2ccccc21`, for which the AC50 was 25.1 µM (active).

In the case of `C[C@]12CC[C@H]3[C@@H](CCC4=CC(=O)CC[C@@]43C)[C@@H]1CC[C@@H]2C(=O)CO`, the efficacy was 61.9%.

For `O=C(COc1ccc(Cl)cc1)N1CCN(Cc2ccc3c(c2)OCO3)CC1`, the efficacy was 71.8%.

Take `CCN(CCCCOC(=O)c1ccc(OC)c(OC)c1)C(C)Cc1ccc(OC)cc1` (stereo not drawn): the efficacy is 112%.

Regarding `C#CCN(C)CCCOc1ccc(Cl)cc1Cl`, the efficacy is -19.7%.

For the compound `C[C@@H]1C[C@H]2[C@@H]3CCC4=CC(=O)C=C[C@]4(C)[C@@]3(F)[C@@H](O)C[C@]2(C)[C@@]1(O)C(=O)COC(=O)c1ccncc1`, the efficacy was 33.7%.

With `O=C(/C=C/c1ccccc1)NCCO`, the efficacy was 100%.

For the compound `CC[C@H]1C[C@H]2[C@@H]3CCC4=CC(=O)CC[C@@H]4[C@H]3CC[C@]2(C)[C@H]1O`, the efficacy was 63.1%.

Regarding `Nc1nc2ccccc2n1Cc1ccc(F)cc1`, the efficacy is 54.1%.

As for `CCC(=O)O[C@]1(C(=O)SCF)[C@H](C)C[C@H]2[C@@H]3C[C@H](F)C4=CC(=O)C=C[C@]4(C)[C@@]3(F)[C@@H](O)C[C@@]21C`, the efficacy was 69.2%.

For the compound `CC(C)NCCCC1(C(N)=O)c2ccccc2-c2ccccc21`, the efficacy was 42.8%.

In the case of `Nc1ccc(C(=O)N2CC3CC(CN(Cc4ccccc4)C3)C2)cc1`, the efficacy was 68.8%.

The conditions of another assay: Ebola virus entry assay, blue channel fluorescence.
Regarding `N[C@H](C(=O)O)[C@@H](O)c1ccc(O)c(O)c1`, the AC50 was 22.4 µM (active).

With `CCOC(C(=O)OCCN(C)C)(c1ccccc1)c1ccccc1`, the AC50 was 22.4 µM (active).

Consider `COC[C@@H](c1ccc(C(F)(F)F)cc1)N1CCN(C2(C)CCN(C(=O)c3c(C)ncnc3C)CC2)C[C@H]1C`, for which the result was inactive.

Take `COc1cc2c(cc1OC)C(C(C(=O)N(CCc1ccc(OC)c(OC)c1OC)CCc1ccc(OC)c(OC)c1OC)c1ccccc1)=NCC2` (stereo not drawn): the call was inactive.

As for `CCCCCOc1ccccc1/C(=C\SC)n1ccnc1`, the outcome was inactive.

For `COc1ccc2c(c1)c(CC(=O)O)c(C)n2C(=O)c1ccc(Cl)cc1`, the outcome was inactive.

`COc1ccc(-c2nc3ccc(C4=NNC(=O)CC4C)cc3[nH]2)cc1` (stereo not drawn): the outcome was inactive.

Turning to `COc1cc(NS(=O)(=O)c2ccc(N)cc2)nc(OC)n1`, the result was inactive.

For the compound `CCCCC(=O)O[C@]1(C(=O)CO)CC[C@H]2[C@@H]3CCC4=CC(=O)CC[C@]4(C)[C@H]3[C@@H](O)C[C@@]21C`, the outcome was inactive.

For the compound `CN(C)[C@@H]1C(=O)C(C(=O)NCN2CCCC2)=C(O)[C@@]2(O)C(=O)C3=C(O)c4c(O)cccc4[C@@](C)(O)C3C[C@@H]12` (stereo partly drawn), the AC50 was 11.2 µM (active).

Consider `Nc1c2c(nc3ccccc13)CCCC2O` (stereo not drawn), for which the result was inactive.

Consider `Nc1ccc2c(c1)CN1C(=O)c3ccccc3C1=N2`, for which the compound was classed as inactive.

For the compound `OCCN1CCN(CCCN2c3ccccc3C=Cc3ccccc32)CC1`, the AC50 is 14.1 µM (active).

`Cc1ccc2c(Br)cc(Br)c(O)c2n1`: the AC50 is 35.5 µM (active).

Take `CCCCCCCCCCCCCCCC[N+](C)(C)Cc1ccccc1`: the AC50 is 31.6 µM (active).

Take `CC/C(=C(/CC)c1ccc(O)cc1)c1ccc(O)cc1`: the call was inactive.

On to `C=CC[C@]1(O)CC[C@H]2[C@@H]3CCC4=CC(=O)CCC4=C3C=C[C@@]21C`, for which the AC50 was 28.2 µM (active).

With `CCOC(=O)OCC/C(SC(=O)OCC)=C(\C)N(C=O)Cc1cnc(C)nc1N`, the compound was called inactive.

As to `CCCC(=O)OC[C@@H](OC(=O)CCC)[C@@H](OC(=O)CCC)[C@H](Cn1c2nc(=O)[nH]c(=O)c-2nc2cc(C)c(C)cc21)OC(=O)CCC`, the compound was classed as inactive.

Turning to `CCN(CC)C(=O)Nc1ccc(OCC(O)CNC(C)(C)C)c(C(C)=O)c1` (stereo not drawn), the outcome was inactive.

For the compound `CN(C)CCn1nnnc1SCC1=C(C(=O)O)N2C(=O)[C@@H](NC(=O)Cc3csc(N)n3)[C@H]2SC1`, the AC50 was 17.8 µM (active).

`CCOC(=O)OC(C)OC(=O)[C@@H]1N2C(=O)[C@@H](NC(=O)[C@H](N)c3ccccc3)[C@H]2SC1(C)C` (stereo partly drawn): the result was inactive.

Consider `CN1C2CCC(C)(C)C1CC(OC(=O)C(O)(c1cccs1)c1cccs1)C2` (stereo not drawn), for which the AC50 is 20 µM (active).

With `COC(=O)c1nc(Cl)c(Cl)nc1N`, the compound was classed as inactive.

Regarding `C[C@@H]1CCN(C(=O)[C@H](CCCN=C(N)N)NS(=O)(=O)c2cccc3c2NC[C@H](C)C3)[C@@H](C(=O)O)C1`, the call was inactive.

For the compound `C=CCNc1nc(NCC=C)nc(N2CCN(C(c3ccc(F)cc3)c3ccc(F)cc3)CC2)n1`, the result was inactive.

As for `c1cnc(N2CCN(Cc3ccc4c(c3)OCO4)CC2)nc1`, the result was inactive.

With `O=C1OC2(c3ccc(O)cc3Oc3cc(O)ccc32)c2ccccc21`, the compound was classed as inactive.

Regarding `C[C@]12CC[C@H]3[C@@H](CCC4=CC(=O)CC[C@@]43C)[C@@H]1CC[C@@H]2C(=O)CO`, the outcome was inactive.

Turning to `O=C(COc1ccc(Cl)cc1)N1CCN(Cc2ccc3c(c2)OCO3)CC1`, the call was inactive.

For `CCN(CCCCOC(=O)c1ccc(OC)c(OC)c1)C(C)Cc1ccc(OC)cc1` (stereo not drawn), the AC50 was 20 µM (active).

Consider `C#CCN(C)CCCOc1ccc(Cl)cc1Cl`, for which the AC50 was 39.8 µM (active).

Take `C[C@@H]1C[C@H]2[C@@H]3CCC4=CC(=O)C=C[C@]4(C)[C@@]3(F)[C@@H](O)C[C@]2(C)[C@@]1(O)C(=O)COC(=O)c1ccncc1`: the compound was classed as inactive.

Consider `O=C(/C=C/c1ccccc1)NCCO`, for which the compound was classed as inactive.

As for `CC[C@H]1C[C@H]2[C@@H]3CCC4=CC(=O)CC[C@@H]4[C@H]3CC[C@]2(C)[C@H]1O`, the outcome was inactive.

Turning to `Nc1nc2ccccc2n1Cc1ccc(F)cc1`, the result was inactive.

For `CCC(=O)O[C@]1(C(=O)SCF)[C@H](C)C[C@H]2[C@@H]3C[C@H](F)C4=CC(=O)C=C[C@]4(C)[C@@]3(F)[C@@H](O)C[C@@]21C`, the result was inactive.

With `CC(C)NCCCC1(C(N)=O)c2ccccc2-c2ccccc21`, the call was inactive.

`Nc1ccc(C(=O)N2CC3CC(CN(Cc4ccccc4)C3)C2)cc1`: the compound was classed as inactive.

Broadly, the AC50 is the midpoint of the concentration-response curve, whichever way the signal moves.
